Hits are enriched below; roughly 3.9% of the tested compounds scored in any of these assays.
FLuc inh: blocks Photinus pyralis firefly luciferase activity; P08659; purified firefly luciferase, luminescence, 8 min; Potency, µM (titrated, usually from 57.1 µM), for the others: at the highest dose activity change, negative = inhibition, hits mostly inhibitors; actives 2.2% (n = 72,000); AID 411; note: % is set by controls: 0 for no effect and ±100 for the full control effect; nearly all actives have a fitted effect of over 40% in size
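Here, luciferase activity is measured as luminescence following an 8 min room-temperature reaction at 10 uM ATP, pH 7.2. Every library sample is titrated.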
GBA mod: alters purified human glucocerebrosidase activity. actives 1.1% (n = 48,000). AID 360. Potency, µM. P04062. purified enzyme, resorufin glucoside fluorescence (screen aimed at inhibitors), 20 min; in the data active = potency below about 15 µM; inconclusive = mostly about 16 µM to 33 µM;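 note: the screen sought inhibitors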
Target sequence (P04062 whole entry, looked up): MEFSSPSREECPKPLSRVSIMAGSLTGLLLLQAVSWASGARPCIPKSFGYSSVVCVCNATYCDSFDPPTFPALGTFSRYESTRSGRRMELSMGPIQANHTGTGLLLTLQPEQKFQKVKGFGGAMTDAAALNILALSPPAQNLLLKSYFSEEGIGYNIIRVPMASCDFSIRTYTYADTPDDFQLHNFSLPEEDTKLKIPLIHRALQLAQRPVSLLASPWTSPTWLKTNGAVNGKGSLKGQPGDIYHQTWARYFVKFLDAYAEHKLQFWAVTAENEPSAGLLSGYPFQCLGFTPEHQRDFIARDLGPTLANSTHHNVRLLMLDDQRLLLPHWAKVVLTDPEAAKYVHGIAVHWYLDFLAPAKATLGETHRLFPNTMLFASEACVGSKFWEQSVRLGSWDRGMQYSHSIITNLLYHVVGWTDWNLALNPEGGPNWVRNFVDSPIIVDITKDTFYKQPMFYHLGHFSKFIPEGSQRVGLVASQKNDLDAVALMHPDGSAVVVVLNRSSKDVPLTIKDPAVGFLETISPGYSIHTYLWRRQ
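Normal human glucocerebrosidase (0.2 nM final) was assayed with resorufin β-D-glucopyranoside (30 uM final) in 50mM citric acid/KH2PO4, 10mM sodium taurocholate, 0.01% tween-20, pH 5.9. Compounds were titrated; fluorescence (Ex 548, Em 600) read after 20 min at RT.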
PK Bst: alters activity of Bacillus stearothermophilus pyruvate kinase; purified pyruvate kinase, luminescence ATP production; ribose 5-phosphate activator present at AC10; Potency, µM; actives 1.2% (n = 51,000); in the data active = potency below about 11 µM; inconclusive = mostly about 12 µM to 25 µM;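 the screen sought inhibitors and activators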;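 note: scaled between full activation by ribose 5 phosphate and full inhibition by luteolin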
ERK AVP inh: blocks ERK signaling stimulated by vasopressin; HEK293-V1b, vasopressin-stimulated pERK AlphaScreen; Potency, µM (top dose mostly 57.5 µM), without a hit: at the top dose activity, negative = inhibition, most hits filed as inhibitors; actives 0.99% (n = 72,000); note: % is set by controls: 0 for no effect and ±100 for the full control effect; nearly all actives have a fitted effect of over 55% in size
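qHTS, compounds titrated on V1b-expressing HEK293 cells. Preincubation 30 min at 37C, vasopressin 25 nM for 5 min, lysis 10 min, bead incubation 5 hr at room temperature.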
The depositor's hits bear a star; i = inactive; ? = inconclusive; · = not tested or not shown; [ ] = dose if it differs, or a comment. Unless noted, calls come from the whole dose curve; as a rule, active = well fitted curve in the direction sought with a large enough effect; inconclusive = small, poorly fitted or top-dose-only effect, or another doubt; inactive = no such curve, though single readings can be large; an effect the other way counts as inactive or inconclusive. Potency is the fitted concentration of half-maximal effect.

SMILES	FLuc inh	GBA mod	PK Bst	ERK AVP inh
c1ccc(Cn2nnc3c(N4CCCC4)ncnc32)cc1	2%	>77	>57	-18%
O=C(c1ccccc1)N1CCN(c2ccc(NCc3ccc4c(c3)OCO4)cc2)CC1	1%	·	·	20µM*
CCOc1ccc2nc(NC(=O)c3ccoc3C)sc2c1	1.6µM*	·	·	-24%
COC(=O)[C@H]1[C@@H]2C[C@H]3c4[nH]c5ccccc5c4CCN3C[C@@H]2CC[C@@H]1O	0%[11.4 µM]	·	·	·
COc1cc(/C=c2\sc3nc(-c4ccncc4)nn3c2=O)ccc1OC(C)=O	3.2µM*	>77	·	10%
CCc1c(C(=O)Nc2ccc(OC)c(Cl)c2)[nH]c(C)c1C(C)=O	-2%	>77	3.1*	17%
Nc1nc(CN2CCN(c3cccc(Cl)c3)CC2)nc(N2CCCc3ccccc32)n1	-1%	14*	>57	6.3µM*
Cc1sc(NC(=O)c2cccs2)c(C(N)=O)c1C	13µM*	·	·	-26%
COc1ccccc1-c1ccc2ncnc(NCc3ccccc3)c2c1	0%[2.29 µM]	·	·	16µM*
O=C(Oc1cccc(-n2cnnn2)c1)c1sc2ccccc2c1Cl	1%	>77	>57	22%
Cc1ccc(NC(=O)N(Cc2ccc3c(c2)OCO3)Cc2cc3cc4c(cc3[nH]c2=O)OCCO4)cc1	3%	>77	>57	-9%
CCCn1c(-c2ccc(F)cc2)nc2c(NCCN3CCOCC3)nc(C)nc21	·	·	·	-22%
COc1ccc(-c2nc(C#N)c(NCCc3ccccc3)o2)cc1OC	13µM*	>77	i	16µM*
CN(Cc1ccccc1)c1nc2c(c(=O)[nH]c(=O)n2C)n1CCOc1ccccc1	2%	>77	>57	13µM*
CCOC(=O)[C@]1(C(NC(=O)OC)c2cccc(F)c2)CCCC1=O (some centres undefined)	·	·	·	6%[11.5 µM]
COC(=O)Cc1c(C)c2ccc(OC(=O)c3ccco3)cc2oc1=O	-9%	>77	>57	4µM*
Cc1cnc(CNc2ncnc3ccc(-c4cccc(NS(C)(=O)=O)c4)cc23)cn1	1%[2.29 µM]	·	·	-14%
CC1CCC2C(=O)N3C(CCC(C)[C@@H]3c3ccc(Br)cc3)C(=O)N2C1c1ccc(Br)cc1 (some centres undefined)	·	·	·	23%[11.5 µM]
C=C[C@H]1CN2CC[C@@H]1C[C@@H]2[C@@H](O)c1ccnc2ccc(OC)cc12	1%	·	·	15%
COc1cc2cc(C(=O)Nc3ccccc3)c(N)nc2cc1OC	10µM*	>77	i	-18%
CCCCc1ccc(-c2nc(-c3ccncc3)no2)cc1	-14%	·	·	3%
N=C1Sc2ccccc2C2=NCCCN12	3.2µM*	·	·	-13%
O=C(Nc1ccc(SC(F)F)cc1)C1=COCCO1	25µM*	·	i	-2%
Clc1ccc(OCc2nc(-c3ccccn3)no2)c(Br)c1	2.5µM*	·	·	-7%
N#Cc1nc(COc2ccccc2)oc1NCCCn1ccnc1	-4%	·	>57	-16%
SMILES	FLuc inh	GBA mod	PK Bst	ERK AVP inh
O=C(Cc1ccc(F)cc1)OCC(=O)c1cc2ccccc2o1	-44%	>77	>57	22%
Cc1ccccc1C(=O)Nc1ccc(Br)cn1	13µM*	·	·	?
CCc1cccc(NC(=O)Nc2cccs2)c1	16µM*	>77	·	-22%
COc1ccc(O[C@H]2C=C[C@@H](c3ccccc3)O[C@H]2CO/N=C\C[C@@H]2C=C[C@H](OC(C)=O)[C@H](COC(C)=O)O2)cc1	2%[11.4 µM]	·	·	0%[11.5 µM]
O=C(O)c1cccc(Cl)c1Cl	·	·	·	-1%
COc1ccccc1Nc1nc(N)nc(CN2CCCCCC2)n1	1%	·	>57	?
CC(C)c1ccc(NC(=O)C(c2ccccc2)N2CCOCC2)cc1 (centres undefined)	-5%	·	·	-14%
CC(C)(C)C(=O)COC(=O)c1cccc(NC(=O)c2ccco2)c1	-4%	>77	>57	9%
O=C(c1cc(-c2ccccc2)nc2ccccc12)N1CCN(c2ccccn2)CC1	20µM*	>77	·	?
Fc1ccccc1OCCSc1nnnn1-c1ccccc1	16µM*	>77	·	60%
COc1cc(C(=O)Nc2ccc(NC(=O)C3CC3)nc2)cc(OC)c1OC	-3%	>77	>57	-6%
COc1cccc(-c2nn(C)c3sc(C(=O)N4CCOCC4)cc23)c1	0%	·	·	4%
CCOc1ccc(-n2c(-c3ccco3)n[nH]c2=S)cc1	-7%	>77	9.4*	-11%
CCn1c2ccccc2c2nnc(SCC(=O)Nc3ncccn3)nc21	0%	>77	·	-24%
COc1ccc(N2CCN(Cc3nc(N)nc(Nc4ccc(C)c(Cl)c4)n3)CC2)cc1	1%	4*	>57	?
CS(=O)(=O)Nc1cccc(-c2nccc(NCc3ccccc3)n2)c1	1%[2.29 µM]	·	·	-3%
Cn1c(=O)c2c(nc(C(=N)SCC(=O)O)n2C)n(C)c1=O	1%[11.4 µM]	·	·	-15%[11.5 µM]
Cn1cccc1Cc1nnc(SCC(=O)Nc2ccc3c(c2)OCO3)n1CCc1ccccc1	-9%	·	·	16µM*
Cc1nc2cnc(N3CCN(C)CC3)nc2n(C2CC2)c1=O	1%[11.4 µM]	·	·	?
COc1ccc(-c2c3c(=O)n(C)c(=O)n(C)c3c3nnc4ccccc4n23)cc1	1%	>77	>57	-6%
COc1ccc(-c2cc(C(=O)N3CCCc4ccccc43)no2)cc1	16µM*	>77	i	14%
COc1cccc(C(=O)Nc2ccc(NC(=O)C3CC3)cn2)c1	7.9µM*	>77	·	1%
CC(=O)c1c(C)[nH]c(C(=O)NCc2ccccn2)c1C	-1%	>77	>57	19%
c1ccc(OCCSc2nnnn2-c2ccccc2)cc1	?	>77	·	-1%
CC1=C(C(=O)OCCOC(C)C)C(c2cc3c(cc2Br)OCO3)C2=C(CCCC2=O)N1 (centres undefined)	2%	11*	>57	-8%
SMILES	FLuc inh	GBA mod	PK Bst	ERK AVP inh
Cc1nc2ccccc2c2c1C(=O)N(CCC1=CCCCC1)C2=O	0%	14*	>57	-12%
COC(=O)c1sccc1NC(=O)c1cc2c(s1)CCCC2	20µM*	·	·	24%
Cc1ccc(C)c(CSc2nnc(-c3cccnc3)n2N)c1	-2%	4.2*	>57	1%
O=C(NCc1ccco1)c1cc2ccccc2c(=O)o1	-17%	>77	>57	9%
CN(C)c1ncc2nc(-c3cc(F)cc(F)c3)c(=O)n(CCc3ccccc3)c2n1	0%[11.4 µM]	·	·	1%
C#C[C@]1(O)CC[C@@H]2[C@H]3CCC4=CCCC[C@@H]4[C@@H]3CC[C@@]21C	-4%[25.5 µM]	·	·	-3%[25.7 µM]
O=S(=O)(Nc1ccc2c(c1)OCCO2)c1cccc2nsnc12	-14%	·	8.6*	-15%
Clc1ccc(-n2nnnc2Sc2ncnc3sccc23)cc1	1%	>77	>57	15%
N#Cc1nc(-c2ccc(OCc3ccccc3Cl)cc2)oc1NCCCn1ccnc1	0%	?	2.6*	-3%
Cc1ccc(NCc2nc3ccccc3n2C)cc1	13µM*	>77	?	-26%
O=C(Nc1sc2c(c1C(=O)O)CCCC2)c1cccs1	-11%	·	·	19%
CC[C@]12CCCN3CCc4c(n(c5ccccc45)C(=O)C1)[C@H]32	·	·	·	-8%
COc1ccc2cnn(CCOc3ccccc3)c(=O)c2c1OC	16µM*	>77	·	-9%
CN(C)c1cccc(-c2nnc(SCCCC#N)o2)c1	16µM*	>77	i	-24%
